The results in this text go back to PubChem BioAssay.

Inconclusive results are not listed. Calls of active or inactive are those of the source.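 How the source made its calls, unless noted: active means cell viability at or below a set limit in both duplicate runs, the limit being the all-compound median minus 4 SD (cut at about 23% in these data, passing the limit was not always enough); inconclusive means no clear call, values can overlap the other calls; inactive means the rest.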

Assay [1] is described as follows: reducers of endogenous Her2 protein level, primary screen, SKBR3 breast tumor cells, AlphaScreen, ATP viability (AID 461;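 active means Her2 level under about 52% in both replicate screens, with viability over 70% of control, limit read from the data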;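 on Her2 level: lower value means less Her2 protein in the cells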;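 on viability: percent of carrier control wells set as 100% viability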). The following applies: 18-24 h, measured here: SKBR3 viability, ATP luminescence, at 10 µM.
Assay [2] has as its target Receptor tyrosine-protein kinase erbB-2 (Homo sapiens) (UniProt P04626). The assay is described as above. The following applies: 18-24 h, at 10 µM, stronger effect = lower value.
The nature of assay [3]: SK-BR-3 cell growth inhibitors, pilot screen, 24 h, human (AID 572;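 active means viability at or below 10% of carrier control in both of two separate runs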;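 further: compound exposure lasted between 18 and 24 h rather than exactly 24 h; 100% = carrier-treated control wells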). As to conditions: SK-BR-3 viability, CellTiter-Glo luminescence, at 10 µM, stronger effect = lower value. For orientation: Cellular ATP, detected with luciferase, serves as a proxy for viable cell number.
Assay [4] can be described thus: HUVEC growth inhibition – cell-based, human, primary screen (AID 575;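 active means viability at or below 30% in both replicate assays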;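 further: 100% = median of untreated cell wells with 0.1% DMSO on each plate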). The following applies: HUVEC proliferation, CellTiter-Glo luminescence, 72 h; at 10 µM; stronger effect = lower value.
Assay [5] can be described thus: growth inhibitors of H69AR lung tumor, primary screen, human, duplicate replicates (AID 580;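 active means viability at or under a set limit in both replicates, limit being median viability minus 3 SD, cut at about 48% in these data, passing the limit was not always enough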;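 further: 100% = mean luminescence of untreated wells and 0% = no signal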). As to conditions: H69AR lung tumor cells viability, ATP luminescence, 72 h; at 10 µM; stronger effect = lower value.
A short description of assay [6]: reversal of MRP1-mediated doxorubicin resistance, pilot screen, H69AR cells, doxorubicin co-treatment (AID 601;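 active means viability loss from added drug above about 55%, and viability with drug at most 40%, in both replicates, limit read from the data, passing the limit was not always enough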). The following applies: CellTiter-Glo, 72 h, at 10 µM; for differential viability (reversal): stronger effect = higher value.
Assay [7] is described as follows: 384-well plate pilot, post-Golgi transport modulator project, inhibition of yeast transport mutant growth (AID 636; in the data active means inhibition above about 31%). As to conditions: absorbance 615 nm, about 18 h, stronger effect = higher value.
The nature of assay [8]: growth suppression of yeast trafficking mutant, preliminary HTS, modulators of trafficking downstream of Golgi apparatus project, 1536-format plate, OD 615 nm (AID 637; in the data active means inhibition above about 30%). The following applies: yeast transport mutant growth, absorbance 615 nm, 18 h; stronger effect = higher value.
Assay [9] can be described thus: OD615 S. cerevisiae growth inhibition, permissive medium, pilot counter-assay, permissive growth control for S. cerevisiae lifespan shortening project (AID 705;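 active means growth inhibition above 25% in both replicates, a cutoff set 3 SD above the mean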). As to conditions: OD615, 24 h, at 10 µM, stronger effect = higher value.
Assay [10] in a line: Restrictive medium S. cerevisiae growth inhibition, OD615, pilot screen of yeast lifespan reduction project, restrictive growth control (AID 706;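 active means growth inhibition above a set limit, 3 SD over mean compound inhibition, in both replicates, cut at about 43% in these data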;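 further: modified DeaD lifespan yeast strain shifted to restrictive glucose medium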). As to conditions: OD615, 48 h, at 10 µM, stronger effect = higher value.
Assay [11] in a line: viability gain of MRP-1-high H69AR cells under doxorubicin, pilot screen, MRP-1 activator project, CellTiter-Glo, duplicate (AID 807;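 active means viability increase at or above a cutoff of the median across tested compounds plus 3 SD, cut at about 8.5% in these data, passing the limit was not always enough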;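 further: compound pretreatment 18-22 h then 72 h combined with doxorubicin; 0% = doxorubicin alone and 100% = vehicle without doxorubicin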). As to conditions: H69AR viability with doxorubicin, CellTiter-Glo luminescence; at 10 µM; stronger effect = higher value.
A short description of assay [12]: growth suppression of beta-catenin knockout HCT116, pilot screen, human colon tumor cells (AID 823).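 Further: 0% = wells killed by 20 µM Hyamine and 100% = untreated DMSO cell wells.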 The following applies: CellTiter-Glo, 60 h, at 10 µM, stronger effect = lower value.
Assay [13] can be described thus: growth suppression of PTEN-deleted HCT116, pilot screen, cell-based, HCT116 clonal line, CellTiter-Glo (AID 824;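 active means viability at or below 27.92% in each of two runs, the all-compound median minus 4 SD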;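 further: 0% = 20 µM Hyamine control and 100% = vehicle cell control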). As to conditions: 60 h, at 10 µM, stronger effect = lower value.
Assay [14] can be described thus: inhibitors of the yeast RAM network, pilot screen, dse1pr::URA3 reporter, 5-FOA selection (AID 869;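 active means inhibition over a set limit, the all-compound mean plus 3 SD, in both replicate runs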;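 further: 0% = DMSO wells with no growth and 100% = 10 µM 1-NA-PP1 with full growth; RAM network block rescues cells from 5-FOA so hits raise OD615 growth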). As to conditions: S. cerevisiae dse1pr::URA3 5-FOA growth, OD615, 2 d; at 10 µM; stronger effect = higher value; strain carries analog-sensitive mutant Cbk1 kinase.
Assay [15] in a line: RAM signaling pathway blockade in yeast – S. cerevisiae, Pdr1DBD-CYC8 efflux-inhibited sensitized strain, primary screen (AID 1298;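 active means RAM network inhibition above 8.4% in each of two replicates, 3 SD over the compound average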;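 further: 0% = DMSO untreated cells without growth and 100% = 10 µM 1-NA-PP1 full growth; higher means more yeast growth rescued from 5-FOA killing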). The following applies: S. cerevisiae cbk1-as DSE1-URA3 strain, 5-FOA growth OD615, 2 d; at 50 µM; stronger effect = higher value.
[16] abbreviates: H69AR cells + 2 uM doxorubicin, measured here: viability with 2 uM doxorubicin, stronger effect = lower value.
The mark [17] stands for this setting: H69AR cells, compound alone cytotoxicity.

Chain of Receptor tyrosine-protein kinase erbB-2 (Homo sapiens) (P04626 whole entry, looked up): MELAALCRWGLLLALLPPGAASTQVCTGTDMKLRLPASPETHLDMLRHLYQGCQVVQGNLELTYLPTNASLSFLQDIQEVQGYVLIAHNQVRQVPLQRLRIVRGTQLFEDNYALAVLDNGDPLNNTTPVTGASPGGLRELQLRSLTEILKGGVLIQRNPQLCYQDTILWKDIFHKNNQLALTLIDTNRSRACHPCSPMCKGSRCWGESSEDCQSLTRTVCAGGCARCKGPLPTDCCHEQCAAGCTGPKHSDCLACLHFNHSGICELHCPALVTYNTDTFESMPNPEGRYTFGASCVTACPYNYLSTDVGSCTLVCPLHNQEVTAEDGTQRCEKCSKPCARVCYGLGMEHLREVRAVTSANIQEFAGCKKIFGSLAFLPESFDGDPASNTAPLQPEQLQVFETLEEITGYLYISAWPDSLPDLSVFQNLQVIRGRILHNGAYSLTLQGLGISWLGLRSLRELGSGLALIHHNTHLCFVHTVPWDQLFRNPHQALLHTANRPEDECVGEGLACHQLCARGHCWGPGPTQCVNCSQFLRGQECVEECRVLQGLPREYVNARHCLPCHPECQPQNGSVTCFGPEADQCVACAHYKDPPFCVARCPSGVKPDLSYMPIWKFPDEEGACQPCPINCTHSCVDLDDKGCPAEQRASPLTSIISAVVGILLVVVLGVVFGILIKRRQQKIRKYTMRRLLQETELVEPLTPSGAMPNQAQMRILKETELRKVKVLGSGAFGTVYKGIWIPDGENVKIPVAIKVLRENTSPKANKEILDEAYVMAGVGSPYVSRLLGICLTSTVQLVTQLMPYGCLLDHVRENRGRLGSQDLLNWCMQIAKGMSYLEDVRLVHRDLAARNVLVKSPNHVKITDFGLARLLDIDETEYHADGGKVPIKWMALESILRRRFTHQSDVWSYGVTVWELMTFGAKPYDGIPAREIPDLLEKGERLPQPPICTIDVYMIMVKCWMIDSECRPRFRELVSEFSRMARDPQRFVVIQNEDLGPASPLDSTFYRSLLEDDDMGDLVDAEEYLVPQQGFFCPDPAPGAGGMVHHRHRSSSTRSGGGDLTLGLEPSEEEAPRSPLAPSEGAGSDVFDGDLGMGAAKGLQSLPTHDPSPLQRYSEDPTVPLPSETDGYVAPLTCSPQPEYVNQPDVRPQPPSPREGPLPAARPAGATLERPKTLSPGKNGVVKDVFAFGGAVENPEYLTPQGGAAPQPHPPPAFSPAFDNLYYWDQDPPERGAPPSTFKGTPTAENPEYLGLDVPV

What is called viability is a read-out of living cells in per cent, often relative to untreated cells. Broadly, the inhibition is the relative decrease from the control value, in per cent. With `COc1ccccc1-c1nnc(SCC(=O)NC2CCCCC2)o1`, the viability in [1] is 83%; in assay [3], 83% (inactive); in assay [4], 89.7% (inactive); in assay [5], 87.8% (inactive); in [6] (setting [16]), 88.2%; in [6] (setting [17]), 87.8%. Also, the figures for the viability in assay [12] and in assay [13] were 94.6% (inactive) and 94.5% (inactive), respectively. Further, the Her2 level in assay [2] is 72.5% (inactive). Further, the differential viability (reversal) in [6] (H69AR cells + 2 uM doxorubicin) is -0.34% (inactive). For the same compound, the inhibition in assay [7] is 6.13% (inactive); in [8], 1.31% (inactive); in assay [14] it was -0.42% (inactive). Moreover, the growth inhibition was 1.35% (inactive) in assay [9] and 10.7% (inactive) in assay [10]. Moreover, the viability increase in [11] was -3.27% (inactive). In [15], the RAM network inhibition is 3.73% (inactive).
With `CC(=O)Nc1cccc(NC(=O)CSc2nn3c(=O)c(C)nnc3s2)c1`, the viability is 100% in assay [1]; 100% (inactive) in assay [3]; 76.8% (inactive) in assay [4]; 90.8% (inactive) in [5]; 75.3% in assay [6] (setting [16]); 90.8% in assay [6] (setting [17]). The viability in [12] was 110% (inactive); in assay [13], 103% (inactive). Besides, in [2], the Her2 level is 91% (inactive). Further, the differential viability (reversal) in assay [6] (H69AR cells + 2 uM doxorubicin) was 15.5% (inactive). For the same compound, the inhibition in [7] was -5.73% (inactive); in [8], -4.33% (inactive); in assay [14] it was 1.29% (inactive). In addition, the values for the growth inhibition in assay [9] and in assay [10] were -3.39% (inactive) and -16% (inactive), respectively. In assay [11], the viability increase is 0.35% (inactive). For the same compound, the RAM network inhibition in [15] was 4.27% (inactive).
For `Cc1ccc(-c2noc(CN3CCN(c4ccccc4F)CC3)n2)cc1`, the viability was 89.5% in [1]; 89.5% (inactive) in assay [3]; 121% (inactive) in [4]; 92.5% (inactive) in [5]; 95.5% in assay [6] (setting [16]); 92.5% in assay [6] (setting [17]). Moreover, the viability in [12] is 93.3% (inactive); in assay [13], 92.4% (inactive). Further, the Her2 level in assay [2] was 95.5% (inactive). For the same compound, in assay [6] (H69AR cells + 2 uM doxorubicin), the differential viability (reversal) was -3.02% (inactive). The inhibition in assay [7] is 1.87% (inactive); in assay [8], -1.5% (inactive); in [14], -0.38% (inactive). Besides, the growth inhibition in assay [9] was 1.99% (inactive); in [10], -1.21% (inactive). The viability increase in [11] is -2.06% (inactive). Besides, the RAM network inhibition in assay [15] was 3.79% (inactive).
Take `CCn1cc(C2=NOC(C(=O)Nc3c(C)nn(Cc4ccc(F)cc4)c3C)C2)c(C)n1` (stereo not drawn): the viability in assay [1] was 76.5%; in assay [3], 76.5% (inactive); in assay [4] it was 86.2% (inactive); in [5], 88.2% (inactive); in assay [6] (setting [16]), 87.1%; in [6] (setting [17]), 88.2%. For the same compound, the values for the viability in assay [12] and in [13] were 95.2% (inactive) and 103% (inactive), respectively. Moreover, in assay [2], the Her2 level is 86.5% (inactive). Moreover, the differential viability (reversal) in assay [6] (H69AR cells + 2 uM doxorubicin) is 1.12% (inactive). The inhibition in [7] was -1.41% (inactive); in assay [8], 1.67% (inactive); in assay [14], 1.9% (inactive). In addition, the growth inhibition was -11.1% (inactive) in assay [9] and 2.07% (inactive) in assay [10]. For the same compound, the viability increase in assay [11] was 1.43% (inactive). In assay [15], the RAM network inhibition was 1.61% (inactive).
Consider `Cn1nnc2cc(C(=O)N3CCCCCC3)ccc21`, for which the viability in [1] is 81.5%; in assay [3], 81.5% (inactive); in [4] it was 81.7% (inactive); in assay [5] it was 105% (inactive); in [6] (setting [16]), 94.3%; in assay [6] (setting [17]), 105%. In addition, the viability in assay [12] was 109% (inactive); in [13] it was 96% (inactive). Further, in [2], the Her2 level is 99.5% (inactive). For the same compound, the differential viability (reversal) in assay [6] (H69AR cells + 2 uM doxorubicin) was 10.6% (inactive). The inhibition in assay [7] was -4.73% (inactive); in assay [8], -6.23% (inactive); in assay [14], 0.345% (inactive). In addition, the growth inhibition was -10.5% (inactive) in [9] and -19.7% (inactive) in assay [10]. For the same compound, the viability increase in assay [11] is -0.53% (inactive). Further, in [15], the RAM network inhibition is 1.87% (inactive).
For the compound `CCCCS(=O)(=O)NC1=NCN(CCOC(=O)c2ccccc2)CN1`, the viability was 95.5% in [1]; 95.5% (inactive) in assay [3]; 104% (inactive) in assay [4]; 102% (inactive) in assay [5]; 87.6% in assay [6] (setting [16]); 102% in assay [6] (setting [17]). Also, the viability in assay [12] was 91.8% (inactive); in assay [13], 93.2% (inactive). Further, in assay [2], the Her2 level was 84.5% (inactive). For the same compound, in [6] (H69AR cells + 2 uM doxorubicin), the differential viability (reversal) was 14.3% (inactive). For the same compound, the inhibition in [7] was -3.6% (inactive); in assay [8], 2.58% (inactive); in [14] it was 0.005% (inactive). The growth inhibition in assay [9] was -8.81% (inactive); in assay [10], -6.13% (inactive). Also, the viability increase in assay [11] is -2.67% (inactive). The RAM network inhibition in assay [15] was 0.98% (inactive).
Consider `O=C(CC1Oc2ccc(Cl)cc2NC1=O)NC1CCCCCC1` (stereo not drawn), for which the viability in [1] is 92.5%; in assay [3], 92.5% (inactive); in [4], 78.1% (inactive); in [5] it was 88% (inactive); in [6] (setting [16]) it was 91.6%; in [6] (setting [17]), 88%. Also, the viability in assay [12] and in assay [13] was 102% (inactive) throughout. Besides, in [2], the Her2 level was 87.5% (inactive). Moreover, the differential viability (reversal) in [6] (H69AR cells + 2 uM doxorubicin) is -3.67% (inactive). Moreover, the inhibition in assay [7] is -1.47% (inactive); in assay [8] it was 2.13% (inactive); in assay [14] it was 3.56% (inactive). The figures for the growth inhibition in [9] and in [10] were -4.77% (inactive) and -8.75% (inactive), respectively. Also, the viability increase in assay [11] was -1.05% (inactive). Further, the RAM network inhibition in [15] is 4.95% (inactive).
Turning to `CCOC(=O)N1CCC(NC(=O)c2cnn3ccccc23)CC1`, the viability is 112% in [1]; 112% (inactive) in assay [3]; 86% (inactive) in assay [4]; 87.1% (inactive) in assay [5]; 85.9% in assay [6] (setting [16]); 87.1% in assay [6] (setting [17]). The viability in assay [12] was 108% (inactive); in assay [13], 99.9% (inactive). In [2], the Her2 level was 123% (inactive). The differential viability (reversal) in assay [6] (H69AR cells + 2 uM doxorubicin) is 1.21% (inactive). Also, the inhibition in assay [7] is -1.2% (inactive); in assay [8], 3.67% (inactive); in [14] it was 0.135% (inactive). Moreover, the growth inhibition in assay [9] was -12.9% (inactive); in assay [10] it was -10.7% (inactive). In addition, the viability increase in assay [11] is -1.34% (inactive). Moreover, the RAM network inhibition in assay [15] is 2.01% (inactive).
For `Cc1ccc(NC(=O)CN(c2ccc3c(c2)OCO3)S(=O)(=O)c2c(C)n[nH]c2C)cc1`, the viability in assay [1] was 92%; in assay [3] it was 92% (inactive); in assay [4], 85.1% (inactive); in assay [5], 93.1% (inactive); in [6] (setting [16]), 91.5%; in assay [6] (setting [17]), 93.1%. Moreover, the viability in assay [12] is 95.7% (inactive); in assay [13], 96.9% (inactive). Besides, the Her2 level in assay [2] is 83% (inactive). For the same compound, the differential viability (reversal) in [6] (H69AR cells + 2 uM doxorubicin) is 1.52% (inactive). The inhibition in assay [7] was -5.73% (inactive); in [8], 2.33% (inactive); in assay [14], 3.25% (inactive). Further, the growth inhibition in assay [9] was -13.4% (inactive); in [10] it was -19.2% (inactive). The viability increase in assay [11] was 2.09% (inactive). For the same compound, the RAM network inhibition in [15] is 5.15% (inactive).
